The campaign covered roughly 39,000 compounds. About 3,300 (8.5%) were called active. What follows is part of a selection rich in actives, with near analogues and random picks from the rest.
test system: HepG2; assay: cytotoxicity call (relative viability < 0.9); conditions: 10 µM

SMILES | cytotoxicity call
C[C@@H]1CN([C@H](C)CO)C(=O)c2c(c3ccccc3n2C)-c2ccccc2CO[C@H]1CN(C)S(=O)(=O)c1ccc(Cl)cc1 | inactive
COc1ccc([Si](C)(C)[C@H]2[C@H](CCO)O[C@@]3(C(=O)N(Cc4ccccc4)c4ccc(N5C(=O)c6cccc7cccc5c67)cc43)[C@@H]2C)cc1 | active
Nc1nnc(C(F)(F)F)[nH]1 | inactive
CC1=C(C)C(=O)C(C(CCCCCC(=O)O)c2ccccc2)=C(C)C1=O (centres undefined) | inactive
CC(C)NC(=O)N(C)C[C@@H]1Oc2ccc(NS(=O)(=O)c3cn(C)cn3)cc2C(=O)N([C@@H](C)CO)C[C@H]1C | inactive
C[C@@H]1CCCCO[C@@H](CN(C)C(=O)Nc2ccc(F)cc2)[C@@H](C)CN([C@H](C)CO)C(=O)c2cc(NC(=O)c3ccncc3)ccc2O1 | inactive
C[C@@H](O)[C@H](N)C(=O)O | active
CCS(=O)(=O)N1C[C@]2(CCN(CC2)Cc2cccc(c2)OC)c2c([nH]c3cc(ccc23)OC)[C@@H]1CO | inactive
COc1c2ccoc2c(OC)c2oc(=O)ccc12 | active
C[C@H](CO)N1C[C@H](C)[C@H](CN(C)C(=O)Nc2ccccc2)Oc2ncc(-c3cccc(C(F)(F)F)c3)cc2C1=O | inactive
O=C(C[C@@H]1CC[C@H]2[C@@H](COC[C@@H](O)CN2S(=O)(=O)c2cccc(Cl)c2)O1)N1CCOCC1 | inactive
C[C@H](CO)N1C[C@H](C)[C@H](CN(C)Cc2cccc3c2OCCCO3)OCc2cn(nn2)CCCC1=O | inactive
C[C@H]1CN([C@@H](C)CO)S(=O)(=O)c2ccc(-c3cncnc3)cc2O[C@H]1CN(C)C(=O)c1cccc(F)c1 | inactive
CC(C)(C)OC(=O)C[C@H]1CC=CC[C@@H](CC(=O)N[C@@H](CO)Cc2ccccc2)C(=O)N[C@@H](C(C)(C)C)COC1=O | inactive
O=C(O)c1cc(O)c(O)c(O)c1 | inactive
C[C@H]1CN([C@@H](C)CO)C(=O)Cc2cc(NS(=O)(=O)c3ccc(Cl)cc3)ccc2O[C@@H]1CN(C)C | active
CC(C)NC(=O)N(C)C[C@@H]1Oc2ccc(NC(=O)Cn3cnnn3)cc2C(=O)N([C@H](C)CO)C[C@@H]1C | inactive
CCC(=O)NCc1nccc(N(C)C)n1 | inactive
O=C(C[C@H]1C[C@H]2c3cc(NC(=O)c4ccc5c(c4)OCO5)ccc3O[C@H]2[C@H](CO)O1)NCc1cccnc1 | inactive
COc1cc2c(NC3CCN(C(C)C)CC3)nc(N3CCC(F)(F)CC3)nc2cc1OCCCN1CCCC1 | active
O=C(C[C@@H]1C=C[C@@H](NC(=O)c2cnccn2)[C@H](CO)O1)NCc1ccccc1F | inactive
C[C@H](CO)N1C[C@H](C)[C@@H](CN(C)C(=O)Nc2ccc(C(F)(F)F)cc2)OCCCC[C@H](C)Oc2ccc(NC(=O)Nc3ccc(F)cc3)cc2C1=O | inactive
C[C@H]1CN([C@@H](C)CO)C(=O)c2cc(NS(=O)(=O)c3ccccc3)ccc2O[C@@H]1CN(C)Cc1ccc(Cl)c(Cl)c1 | inactive
COCCOC(=O)N1C(=O)[C@@]2(c3cc(C#CCC(C(=O)OC)C(=O)OC)ccc31)[C@H](C(=O)N1CCCCCCC1)[C@H]1C(=O)O[C@H](c3ccccc3)[C@H](c3ccccc3)N1[C@@H]2c1ccc(OCCO)cc1 | inactive

SMILES | cytotoxicity call
O=c1cc(Cl)[nH]c(=O)[nH]1 | inactive
C[C@@H]1CN([C@@H](C)CO)C(=O)c2cc(NC(=O)Nc3cccc4ccccc34)ccc2O[C@@H](C)CCCCO[C@@H]1CN(C)Cc1ccc2c(c1)OCO2 | inactive
Cc1ccc(S(=O)(=O)Nc2ccc3c(c2)CC(=O)N([C@@H](C)CO)C[C@H](C)[C@H](CN(C)Cc2ccc(Cl)c(Cl)c2)O3)cc1 | active
C[C@@H]1CN([C@@H](C)CO)S(=O)(=O)c2ccc(Br)cc2O[C@@H]1CN(C)C(=O)c1ccncc1 | inactive
CN(C)CC(=O)N[C@@H]1CC[C@@H](CC(=O)O)O[C@H]1CO | inactive
CCC(=O)N(C)C[C@@H]1Oc2ncc(C#C[C@H](C)O)cc2C(=O)N([C@@H](C)CO)C[C@H]1C | inactive
C[C@H](CO)N1C[C@H](C)[C@@H](CN(C)Cc2ccc(-c3ccccc3)cc2)Oc2ccc(NC(=O)Cc3cn(C)c4ccccc34)cc2CC1=O | inactive
COc1ccccc1-c1cccc(-c2nc(C(=O)Nc3nccs3)cc3c2[C@H](CCO)N(C(=O)CC2CC2)C3)c1 | inactive
C[C@@H]1CCCCO[C@H](CN(C)Cc2ccc(Cl)c(Cl)c2)[C@@H](C)CN([C@@H](C)CO)C(=O)c2cc(NC(=O)Nc3ccc4c(c3)OCO4)ccc2O1 | inactive
CC(C)NC(=O)N(C)C[C@@H]1Oc2c(NS(=O)(=O)c3cccs3)cccc2C(=O)N([C@@H](C)CO)C[C@@H]1C | inactive
CS(=O)(=O)NC[C@@]12COC[C@H]1CN(C(=O)c1cnccn1)C2 | inactive
Cc1noc(C)c1NC(=O)Nc1ccc2c(c1)C(=O)N([C@H](C)CO)C[C@H](C)[C@H](CN(C)CC1CCCCC1)OCCCC[C@@H](C)O2 | inactive
COc1cccc(-c2ccc3c(c2)O[C@H](CN(C)Cc2cncnc2)[C@@H](C)CN([C@H](C)CO)S3(=O)=O)c1 | inactive
C[C@@H]1CN([C@H](C)CO)C(=O)c2cc(NS(=O)(=O)c3ccc(Cl)cc3)ccc2O[C@@H]1CN(C)Cc1ccc(Oc2ccccc2)cc1 | active
COc1cc(N2CCC(N(C)C)CC2)ccc1Nc1ncc(Cl)c(Nc2ccccc2P(C)(C)=O)n1 | active
C[C@@H]1CN([C@H](C)CO)C(=O)Cc2cc(NC(=O)Nc3cccc4ccccc34)ccc2O[C@@H]1CN(C)Cc1ccc(Cl)c(Cl)c1 | active
CCNC(=O)c1cccc(NS(C)(=O)=O)c1 | inactive
COc1ccc(-c2cnc3c(c2)C(=O)N([C@@H](C)CO)C[C@@H](C)[C@H](CN(C)S(=O)(=O)c2ccc(OC)cc2)O3)cc1 | inactive
CCNC(=O)C[C@H]1CC[C@@H](NC(=O)C2CC2)[C@@H](CO)O1 | inactive
COc1ccc(NC(=O)Nc2cccc3c2O[C@H](CN(C)Cc2ccc(-c4ccccc4)cc2)[C@@H](C)CN([C@@H](C)CO)C3=O)cc1 | active
CO[C@@H]1CN(C)C(=O)c2ccc(NS(C)(=O)=O)cc2OC[C@H](C)N(C(=O)C2CCCCC2)C[C@H]1C | inactive
C[C@@H]1CCCCO[C@H](CN(C)Cc2ccccc2)[C@@H](C)CN([C@H](C)CO)C(=O)c2cc(NC(=O)c3ccccc3)ccc2O1 | inactive
C[C@H](CO)N1C[C@H](C)[C@H](CN(C)Cc2ccc(Oc3ccccc3)cc2)Oc2c(NC(=O)Nc3cccc4ccccc34)cccc2C1=O | inactive

From the antibiotic and cytotoxicity screens of Wong et al. (2023)
